“And” between values parts separate entries of the source, which are not always exact repeats. Equal entries are not always repeated. Records with an inconclusive call do not appear. The source made the active and inactive calls. The call rests on the fitted dose curve; in most records, active means well fitted curve in the direction sought with a large enough effect; inconclusive means small, poorly fitted or top-dose-only effect, or another doubt; inactive means no such curve, though single readings can be large; an effect the other way counts as inactive or inconclusive.

This note sets out measurements from PubChem BioAssay (NCATS).

For test [1], the target named is Cytochrome P450 3A7 (Homo sapiens) (UniProt P24462). In words: Cytochrome P450 family 3 subfamily A member 7 (CYP3A7) small molecule antagonists: luciferase biochemical qHTS assay (AID 1963596). Further: nearly all actives have a fitted effect of over 40% in size. Put shortly: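 P450-Glo luminescent assay: CYP3A7 enzyme converts a proluciferin substrate to luciferin, detected by luciferase reagent; light proportional to activity. Compounds in DMSO preincubated 10 min with enzyme-substrate mix at room temperature, then NADPH regeneration added for 1 h.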
Cytochrome P450 3A7 (Homo sapiens), sequence (P24462 whole entry, looked up): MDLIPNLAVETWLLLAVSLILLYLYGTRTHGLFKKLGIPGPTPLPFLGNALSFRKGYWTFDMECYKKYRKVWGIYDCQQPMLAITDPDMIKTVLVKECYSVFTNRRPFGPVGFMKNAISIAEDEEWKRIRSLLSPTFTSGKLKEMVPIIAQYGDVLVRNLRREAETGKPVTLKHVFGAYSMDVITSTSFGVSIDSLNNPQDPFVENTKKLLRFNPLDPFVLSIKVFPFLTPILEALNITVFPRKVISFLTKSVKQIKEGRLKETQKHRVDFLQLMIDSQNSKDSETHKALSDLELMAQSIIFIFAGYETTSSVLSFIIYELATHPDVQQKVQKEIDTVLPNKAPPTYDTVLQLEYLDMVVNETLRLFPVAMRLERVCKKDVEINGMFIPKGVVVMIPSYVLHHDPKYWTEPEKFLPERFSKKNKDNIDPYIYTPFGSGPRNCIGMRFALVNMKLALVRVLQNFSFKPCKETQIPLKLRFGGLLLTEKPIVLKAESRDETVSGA
In general terms: Quantitative high-throughput screening tests each substance at several concentrations.

Test [2] can be described thus: Viability qHTS for spleen associated tyrosine kinase inhibitor (SYKi) naive MV4-11 cells (AID 1963823). Further: nearly all actives have a fitted effect of over 40% in size. Further: potency means the concentration at half of the fitted maximal effect. In short, it runs like this:
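CellTiter-Glo luminescence, 10 min room-temperature incubation, gave viability. Cells: naive MV4-11 (500/well), treated 72 hr at 37 C, 5% CO2.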

A short description of test [3]: Viability qHTS for spleen associated tyrosine kinase inhibitor (SYKi) drug resistant MV4-11 cells (AID 1963824). Further: nearly all actives have a fitted effect of over 35% in size. Further: potency means the concentration at half of the fitted maximal effect. Put shortly: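 SYK-inhibitor-resistant MV4-11 AML cells were seeded at 500 per well onto compound and cultured 72 hours (37 °C, 5% CO2). CellTiter-Glo was then added, and after 10 min at room temperature, luminescence gave viability.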
Test [4] is described as follows: Quantitative highthroughput screen to assess conditional lethalithy of NOMO1 cells grown in RPMI1640 with untreated serum (RPMI+s) (AID 1963876). Further: nearly all actives have a fitted effect of over 35% in size. In short, it runs like this: (§1)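 Each medium arm—HPLM with 10% dialyzed FBS, or RPMI1640 with 5 mM glucose and 10% untreated or dialyzed FBS—was screened against an 11-point, 3-fold compound titration for 48 h at 37 °C, with CellTiter-Glo luminescence as endpoint.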

Test [5] in a line: Quantitative highthroughput screen to assess conditional lethalithy of NOMO1 cells grown in RPMI1640 with dialyzed fetal bovine serum (RPMI+ds) (AID 1963877). Further: series mostly up to about 46 µM; nearly all actives have a fitted effect of over 30% in size. Put shortly: as §1
A short description of test [6]: Quantitative highthroughput screen to assess conditional lethalithy of NOMO1 cells grown in Human Plasma-Like Medium with dialyzed fetal bovine serum (HPLM+ds) (AID 1963878). Further: nearly all actives have a fitted effect of over 35% in size. In short, it runs like this:
as §1

Test [7] is described as follows: Quantitative highthroughput screen to assess conditional lethalithy of P12 Ichikawa cells grown in Human Plasma-Like Medium with dialyzed fetal bovine serum (HPLM+ds) (AID 1963879). Further: series mostly up to about 46 µM; nearly all actives have a fitted effect of over 35% in size. The following applies: Potency: viability. In short, it runs like this: as §1
Test [8] is described as follows: Quantitative highthroughput screen to assess conditional lethalithy of P12 Ichikawa cells grown in RPMI1640 with dialyzed fetal bovine serum (RPMI+ds) (AID 1963880). Further: nearly all actives have a fitted effect of over 35% in size. The conditions noted are these: Potency: P12-Ichikawa viability. In short, it runs like this:
as §1

As to `CCCCOc1c(C(=O)c2c(F)cc(C)cc2F)cnc2n[nH]cc12`, the Potency entry in test [1], in test [4], in test [5], in test [6], in test [7] and in test [8] was “inactive” in each case. For the same molecule, the Potency was 651 nM (active) and 1.32 µM (active) in test [2]; 461 nM (active) and 468 nM (active) in test [3].

On to `O=C(O)c1cccc(S(=O)(=O)N2CCc3ccccc3C2)c1`, for which the Potency result in test [1], in test [2] and in test [3] was “inactive” in each case.

As for `C[C@@H](O)[C@H](NC(=O)c1ccc(C#Cc2ccc(CN3CCOCC3)cc2)cc1)C(=O)NO`, the Potency result in test [1] is “inactive”. For the same molecule, the Potency in test [2] and in test [3] was 23.1 µM (active) throughout.

`N#Cc1cc(F)cc(-c2nc(-c3ccccn3)no2)c1`: the Potency result in test [1], in test [2] and in test [3] was “inactive” throughout.

In the case of `CC(C)C[C@@H](C(=O)N[C@@H](Cc1ccc(OCc2ccccc2)cc1)C(=O)NC(C)(C)C)N(C)Cc1ccc(C(C)(C)C)cc1`, the Potency result in test [1] and in test [2] was “inactive” each time. The Potency in test [3] was 3.66 µM (active).

Take `CC(C)(C(=O)c1cccnc1)c1cccnc1`: the Potency result in test [1], in test [2] and in test [3] was “inactive” in each case.

As for `COc1cc(CCc2cc(NC(=O)c3ccc(N4CC(C)NC(C)C4)cc3)n[nH]2)cc(OC)c1` (stereo not given), the Potency result in test [1] was “inactive”. Also, the results for the Potency in test [2] and in test [3] were 0.82 µM (active) and 1.03 µM (active), respectively.

On to `CCOCc1cc(OC)c(-c2ccc(C[C@H](NC(=O)c3c(F)cccc3F)C(=O)O)cc2)c(OC)c1`, for which the Potency result in test [1], in test [2] and in test [3] was “inactive” in each case.

For the molecule `O=C(O)CC1CCC(c2ccc(-c3ccc4nc(C(=O)NCc5ccc(OC(F)(F)F)cc5)cn4c3)cc2)CC1` (stereo not given), the Potency result in test [1], in test [2] and in test [3] was “inactive” throughout.

For `CCc1cc(CN2CC(C(=O)O)C2)sc1-c1noc(-c2ccc(Oc3ccccc3)cc2)n1`, the Potency entry in test [1], in test [2] and in test [3] was “inactive” each time.
